An excerpt weighted towards active compounds, which were near 2.6% of everything screened.
Cruzain inh Det = cruzain (T. cruzi) inhibition with detergent. P25779. purified cruzain, Z-FR-AMC fluorescence, 0.01% Triton. Potency, µM, for the others: max response, negative = inhibition, actives largely listed as inhibitors. 0.43% of 200,000 active. AID 1478;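 note: plate controls were neutral wells for no effect and buffer without enzyme for full effect; nearly all actives have a fitted effect of over 40% in size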
Target sequence (P25779 123-467 limits assumed): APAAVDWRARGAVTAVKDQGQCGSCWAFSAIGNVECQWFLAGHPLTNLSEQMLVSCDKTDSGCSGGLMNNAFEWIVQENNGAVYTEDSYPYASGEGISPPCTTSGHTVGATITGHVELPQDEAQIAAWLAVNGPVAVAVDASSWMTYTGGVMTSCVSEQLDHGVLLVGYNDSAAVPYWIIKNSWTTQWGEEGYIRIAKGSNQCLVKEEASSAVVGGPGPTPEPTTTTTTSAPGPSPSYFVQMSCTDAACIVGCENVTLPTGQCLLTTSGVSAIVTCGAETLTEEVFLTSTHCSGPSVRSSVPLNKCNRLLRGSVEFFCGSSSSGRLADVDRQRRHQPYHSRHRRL
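Steps: dispense cruzain (1.5 nM final) in acetate buffer pH 5.5 with DTT and 0.01% Triton X-100; pin-transfer compounds; incubate 15 min RT; add Z-FR-AMC (2 uM final); read fluorescence every 30 s, using the 60 s intensity change.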
Cruzain noTriton = inhibitors of Trypanosoma cruzi cruzain without detergent; P25779; purified cruzain, Z-FR-AMC fluorescence, no detergent; Potency, µM, for inactives: max response, negative = inhibition, usual class: inhibitors; 2.3% of 200,000 active; AID 1476;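 note: plate controls were enzyme without inhibitor for no effect and buffer without enzyme for full effect; nearly all actives have a fitted effect of over 40% in size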
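Purified cruzain at 1.5 nM, pre-incubated 15 min with compound at room temperature in 100 mM sodium acetate pH 5.5, 5 mM DTT, 0.00005% Triton X-100. Reaction started with 2 uM Z-FR-AMC; AMC fluorescence increase over 60 s gives rate.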
* hit, by the source's call; ? = inconclusive. Calls come from the whole dose curve; as a rule, active = well fitted curve in the direction sought with a large enough effect; inconclusive = small, poorly fitted or top-dose-only effect, or another doubt; inactive = no such curve, though single readings can be large; an effect the other way counts as inactive or inconclusive. Potency is the fitted concentration of half-maximal effect.

SMILES	Cruzain inh Det	Cruzain noTriton
Cc1c(CC=C(Cl)Cl)c(=O)[nH]c2c(C)cccc12	0%	2.5µM*
CCOC(=O)c1sc(NC(=O)c2cc(-c3ccc(C)cc3)nc3ccccc23)c(C#N)c1C	-1%	10µM*
COc1ccccc1NC(=O)C1=C(C)Nc2c(C(=O)Nc3cccc(C)c3)cnn2C1c1ccccc1C (stereo not given)	-5%	?
CCOC(=O)C1=C(C)NC(=O)C(C(N)=O)C12CCCCC2 (stereo not given)	0%	4%
CCOC(=O)c1c(C2COc3ccccc3O2)csc1NC(=O)c1ccccc1 (stereo not given)	-13%	25µM*
N#Cc1c(NC(=O)c2ccccc2)sc2c1CCCCC2	-10%	-1%
O=C(Nc1ccccc1)C(=O)c1cn(CC(=O)N2CCCCC2)c2ccccc12	-9%	-20%
COc1cccc(-n2ccnc2SCC(=O)Nc2nccs2)c1	1%	8%
CCOc1ccc2c(C)nc(NC3=NC(C)(C)C=C(C)N3)nc2c1	16µM*	16µM*
CCC(=O)Nc1ccc(-c2cc(-c3ccccc3)nc(-c3ccc(NC(=O)CC)cc3)n2)cc1	4%	5%
Cc1cccc(C(=O)Nc2nnc(SCC(=O)Nc3ccc4c(c3)oc3ccccc34)s2)c1	-3%	20µM*
CCOC(=O)c1sc(NC(=O)Nc2ccccc2F)nc1C	-3%	-7%
O=C(COC(=O)c1cc([N+](=O)[O-])ccc1NCc1ccccc1)NC1CCCc2ccccc21 (stereo not given)	2%	25µM*
CC1=c2c(oc3cc(O)c(Nc4c(C)cc(O)cc4O)c(C)c23)=CC(=O)C1=Nc1c(C)cc(O)cc1O	-12%	2%
CCOC(=O)C(NC(=O)CCC(=O)Nc1ccc(S(N)(=O)=O)cc1)C(O)c1ccccc1 (stereo not given)	0%	9%
O=C(CN(c1ccc(F)cc1)S(=O)(=O)c1ccc2c(c1)OCCO2)Nc1ccc2c(c1)OCO2	-3%	?
Cc1[nH]c2ccccc2c1/C=N/Nc1ccc([N+](=O)[O-])cc1S(=O)(=O)Nc1ccc(Cl)cc1	5%	5µM*
CN(C)C(=O)c1ccc(-c2nccc(Nc3ccc(F)cc3)n2)cc1	0%	8%
COCCn1c(=O)c(-c2ccccc2)nc2cnc(Oc3cccc(Cl)c3)nc21	-6%	6%
CCOC(=O)c1cnc(-n2nc(C)cc2C)nc1NNc1nc(-c2ccccc2)cc(-c2ccccc2)n1	-1%	20µM*
CCOC(=O)N1CCN(CC(O)COC2CC(C)CCC2C(C)C)CC1 (stereo not given)	2%	16%
Nc1c(C(=O)Nc2ccccc2Br)sc2nc(-c3cccs3)ccc12	-8%	20µM*
Cc1ccc(CS(=O)(=O)Cc2ccc(C(=O)NCc3cccnc3)o2)cc1	6%	-16%
CCCC1(c2ccccc2)NC(=O)N(CC(=O)Nc2sc(-c3ccccc3)cc2C(=O)OCC)C1=O (stereo not given)	1%	7.9µM*
O=C1NC(c2ccccc2)=N/C1=C/c1ccco1	-8%	0%
SMILES	Cruzain inh Det	Cruzain noTriton
CC(=O)[C@@H]1[C@H]2[C@H](C(=O)[C@H]3OC[C@@H]2O3)[C@H]2C=Cc3ccccc3N21	-4%	?
CCOc1cc(N2CCOCC2)c(OCC)cc1NC(=O)COC(=O)c1ccccc1C	-6%	?
CC(C)(C)c1nc(SCC(=O)Nc2nc3c(s2)CCCC3)c2ccccc2n1	-14%	?
O=C(NCCc1ccccc1)c1ccc(=O)oc1	-7%	-7%
COc1cc(/C=C/c2nc(C#N)c(NCCc3ccccc3)o2)cc(OC)c1OC	9%	?
CCOC(=O)c1c(C)c(C(=O)NCc2cccs2)c(C)n1C	8%	15%
c1cc2c3c(cccc3c1)NC1(CCCCC1)N2	0%	7.9µM*
COc1cccc2sc(Nc3nnc(-c4ccccc4Cl)o3)nc12	1%	?
Cc1cc(C(=O)COC(=O)Cc2n[nH]c(=O)c3ccccc23)c(C)n1-c1ccc2c(c1)OCO2	-2%	25µM*
O=C(Nc1ccc(Br)cc1)c1ccc(N2C(=O)C3CC=C(Cl)CC3C2=O)cc1 (stereo not given)	-4%	20µM*
O=S(=O)(Nc1ccc2c(c1)CCC2)c1cccs1	-3%	-5%
Cc1ccc(C)c(N2CCN(S(=O)(=O)c3ccc4[nH]c5c(c4c3)CCCCC5)CC2)c1	0%	7.9µM*
COc1ccc(-c2noc(CSc3nnc(-c4ccccc4)n3C)n2)cc1	-6%	-22%
COc1ccc(C(=O)Nc2ccc(NC(=O)c3cccs3)cc2)cc1OC	-1%	-27%
CC(=O)NCCNC(=O)[C@H](Cc1ccccc1)NC(=O)c1cccs1	4%	2%
O=C(Nc1ccc2nc(-c3ccc4nc[nH]c4c3)[nH]c2c1)c1cccs1	13µM*	?
COc1ccc(-n2c(=O)c(-c3ccccc3)nc3cnc(N4CCN(C)CC4)nc32)cc1	0%	-2%
COc1cc(/C=N/NC(N)=S)ccc1OCc1ccc(C)cc1	2.2µM*	1µM*
Nc1nc(Nc2ccccc2)nc2ccccc12	?	25µM*
Cc1ccc(Nc2nc(-c3sc(NC(=O)c4cccc(Cl)c4)nc3C)cs2)cc1	6%	4µM*
O=c1c(=O)n(Cc2ccc(Cl)cc2)ccn1Cc1ccc(F)cc1	-3%	7%
CCN(CC)S(=O)(=O)c1ccc(C(=O)NCCSc2c[nH]c3ccccc23)cc1	-4%	10%
O=C(/C=C\c1ccco1)Nc1nc(-c2ccccc2)cs1	1%	10%
COc1ccc(C(=O)Nc2ccc3c(c2)Cc2ccccc2-3)cc1	6%	10µM*
O=C(c1cc2c(ccc3ccccc32)oc1=O)N1CCCC1	-27%	?
SMILES	Cruzain inh Det	Cruzain noTriton
O=C(O)c1cccc(CSc2ncccn2)c1	3%	-12%
COc1cc(/C=N\NC(=O)CNC(=O)C2COc3ccccc3O2)ccc1O (stereo not given)	0%	-1%
CCCc1cc(=O)oc2c(CN3CCCC3)c(O)ccc12	25µM*	?
O=c1[nH]c(/C=C/c2ccccc2[N+](=O)[O-])nc2ccccc12	-4%	0%
CC1=NN(c2nc(-c3ccc(F)cc3)cs2)C(=O)C1	0%	0%
O=C(N/N=C/c1cc2ccccc2nc1Cl)/C(=C/c1cccs1)NC(=O)c1ccccc1	-7%	25µM*
O=C(Nc1ccc2nc(SCC(=O)N3CCCc4ccccc43)sc2c1)c1cccc(Cl)c1	-5%	6.3µM*
COc1ccc(C2=C(C)C(=O)N(Cc3ccc(C(=O)NC(C)c4ccccc4)cc3)S2(=O)=O)cc1 (stereo not given)	-10%	16µM*
O=C(Nc1nc(-c2ccc(Cl)s2)cs1)c1cccs1	-8%	?
COc1ccc(-c2[nH]nc3c2C(c2ccccc2OC(=O)N2CCOCC2)C(C#N)=C(N)O3)cc1 (stereo not given)	1%	?
CCN1C(=O)C2(Nc3ccccc3-c3nc4ccccc4n32)c2cc(OC)ccc21 (stereo not given)	-3%	0%
CCOc1cc(C(=O)Nc2ccc(-c3nc4ccccc4s3)cc2Cl)cc(OCC)c1OCC	1%	-5%
COc1cc2c(cc1NC(=O)CSc1nnnn1-c1ccccc1)oc1ccccc12	4%	32µM*
Cc1onc(-c2ccccc2)c1C(=O)Nc1sc2c(c1C#N)CCC2	-5%	-21%
C=CCNC(=S)NNC(=O)c1csc(C)c1CC	0%	6%
